The full data set covers some 8,800 targets. This sample favours those with a hit. About 0.5% of all pairs of compound and target were hits.
Experiments:
Assay in all cases: log2 fold change, soluble protein after heating vs DMSO (PISA); higher = thermal stabilisation; K562 lysate, 10 uM; active = over 0.2 and 3.5 SD of the protein, either way, in both replicates (recomputed)
[1] = compound: C1=CC=C(C=C1)[C@H](COC2=CC3=C(C=C2)NC(=O)N3)NC(=O)C4=CC=CN(C4=O)CC5=CC(=C(C=C5)F)F
Method in brief: (§1)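 A 30 min treatment with 10 μM compound was applied to crude K562 extract at 1 mg/mL protein in PBS pH 7.4 with 1 mM MgCl2. Heating for 3 min spanned 48°C-58°C, after which aliquots were pooled, adjusted to 0.5% NP-40 at 4°C and spun at 21,000xg for 90 min. TMTpro 16plex LC-MS/MS of the supernatant, with channel sums equalised, gave values recorded as log-two fold change in thermal stability against solvent controls, from duplicates.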

[2] = compound: CC1=C(SC2=C1C(=N[C@H](C3=NN=C(N32)C)CC(=O)N)C4=CC=C(C=C4)Cl)C
Method in brief: as §1

[3] = compound: CC1=C2C(=CC=C1)N=C(N(C2=O)C3=CC=CC=C3C)CN4C=NC5=C(N=CN=C54)N
Method in brief: as §1

[4] = compound: Cc1sc2c(c1C)C(c1ccc(Cl)cc1)=N[C@@H](CC(=O)OC(C)(C)C)c1nnc(C)n1-2
Method in brief: as §1

[5] = compound: c1ccc([C@@H]2C[C@H]2NC2CCNCC2)cc1
Method in brief: as §1

Measured: log2 fold change

CSK (UniProt P41240)
UniProt P41240, sequence (P41240 whole entry, looked up): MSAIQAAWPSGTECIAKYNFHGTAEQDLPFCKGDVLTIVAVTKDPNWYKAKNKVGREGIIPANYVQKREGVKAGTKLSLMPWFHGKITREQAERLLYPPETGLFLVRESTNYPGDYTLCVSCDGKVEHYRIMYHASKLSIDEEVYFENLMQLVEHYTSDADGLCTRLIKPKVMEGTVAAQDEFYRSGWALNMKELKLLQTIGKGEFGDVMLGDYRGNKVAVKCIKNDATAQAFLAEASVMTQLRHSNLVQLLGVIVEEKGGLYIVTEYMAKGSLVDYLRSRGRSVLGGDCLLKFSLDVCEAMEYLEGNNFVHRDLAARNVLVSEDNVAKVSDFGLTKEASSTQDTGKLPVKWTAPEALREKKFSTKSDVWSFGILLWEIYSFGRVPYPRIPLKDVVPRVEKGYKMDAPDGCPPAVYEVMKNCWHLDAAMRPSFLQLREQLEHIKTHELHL
inactive: [1] -0.039 | [2] -0.049 | [3] -0.019 | [4] -0.057 | [5] -0.037

DOK1 (UniProt Q99704)
inactive: [1] 0.048 | [2] -0.024 | [3] -0.005 | [4] 0.064 | [5] -0.036

CPT1A (UniProt P50416)
UniProt P50416, sequence (P50416 whole entry, looked up): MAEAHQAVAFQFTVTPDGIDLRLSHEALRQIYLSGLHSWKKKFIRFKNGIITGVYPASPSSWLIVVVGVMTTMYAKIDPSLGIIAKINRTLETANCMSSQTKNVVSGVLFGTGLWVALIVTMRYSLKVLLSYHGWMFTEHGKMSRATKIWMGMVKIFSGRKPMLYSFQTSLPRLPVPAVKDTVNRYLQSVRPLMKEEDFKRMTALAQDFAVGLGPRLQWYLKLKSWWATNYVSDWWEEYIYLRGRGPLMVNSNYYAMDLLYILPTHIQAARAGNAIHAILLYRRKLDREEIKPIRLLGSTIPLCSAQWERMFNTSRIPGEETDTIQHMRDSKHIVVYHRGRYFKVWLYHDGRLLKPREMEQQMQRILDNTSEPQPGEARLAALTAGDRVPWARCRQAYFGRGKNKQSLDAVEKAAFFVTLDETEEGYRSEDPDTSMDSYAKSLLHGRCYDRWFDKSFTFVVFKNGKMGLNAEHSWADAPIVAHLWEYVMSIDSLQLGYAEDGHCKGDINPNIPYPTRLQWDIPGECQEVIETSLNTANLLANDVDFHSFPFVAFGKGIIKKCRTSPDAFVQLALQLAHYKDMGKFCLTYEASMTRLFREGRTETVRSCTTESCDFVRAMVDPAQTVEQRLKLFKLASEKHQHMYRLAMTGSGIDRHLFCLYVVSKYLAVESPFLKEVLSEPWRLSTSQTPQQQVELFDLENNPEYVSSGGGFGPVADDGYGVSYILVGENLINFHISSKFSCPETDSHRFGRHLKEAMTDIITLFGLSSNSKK
inactive: [1] 0.042 | [2] 0.03 | [3] -0.004 | [4] 0.07 | [5] 0.011

CLUH (UniProt O75153)
UniProt O75153, sequence (O75153 whole entry, looked up): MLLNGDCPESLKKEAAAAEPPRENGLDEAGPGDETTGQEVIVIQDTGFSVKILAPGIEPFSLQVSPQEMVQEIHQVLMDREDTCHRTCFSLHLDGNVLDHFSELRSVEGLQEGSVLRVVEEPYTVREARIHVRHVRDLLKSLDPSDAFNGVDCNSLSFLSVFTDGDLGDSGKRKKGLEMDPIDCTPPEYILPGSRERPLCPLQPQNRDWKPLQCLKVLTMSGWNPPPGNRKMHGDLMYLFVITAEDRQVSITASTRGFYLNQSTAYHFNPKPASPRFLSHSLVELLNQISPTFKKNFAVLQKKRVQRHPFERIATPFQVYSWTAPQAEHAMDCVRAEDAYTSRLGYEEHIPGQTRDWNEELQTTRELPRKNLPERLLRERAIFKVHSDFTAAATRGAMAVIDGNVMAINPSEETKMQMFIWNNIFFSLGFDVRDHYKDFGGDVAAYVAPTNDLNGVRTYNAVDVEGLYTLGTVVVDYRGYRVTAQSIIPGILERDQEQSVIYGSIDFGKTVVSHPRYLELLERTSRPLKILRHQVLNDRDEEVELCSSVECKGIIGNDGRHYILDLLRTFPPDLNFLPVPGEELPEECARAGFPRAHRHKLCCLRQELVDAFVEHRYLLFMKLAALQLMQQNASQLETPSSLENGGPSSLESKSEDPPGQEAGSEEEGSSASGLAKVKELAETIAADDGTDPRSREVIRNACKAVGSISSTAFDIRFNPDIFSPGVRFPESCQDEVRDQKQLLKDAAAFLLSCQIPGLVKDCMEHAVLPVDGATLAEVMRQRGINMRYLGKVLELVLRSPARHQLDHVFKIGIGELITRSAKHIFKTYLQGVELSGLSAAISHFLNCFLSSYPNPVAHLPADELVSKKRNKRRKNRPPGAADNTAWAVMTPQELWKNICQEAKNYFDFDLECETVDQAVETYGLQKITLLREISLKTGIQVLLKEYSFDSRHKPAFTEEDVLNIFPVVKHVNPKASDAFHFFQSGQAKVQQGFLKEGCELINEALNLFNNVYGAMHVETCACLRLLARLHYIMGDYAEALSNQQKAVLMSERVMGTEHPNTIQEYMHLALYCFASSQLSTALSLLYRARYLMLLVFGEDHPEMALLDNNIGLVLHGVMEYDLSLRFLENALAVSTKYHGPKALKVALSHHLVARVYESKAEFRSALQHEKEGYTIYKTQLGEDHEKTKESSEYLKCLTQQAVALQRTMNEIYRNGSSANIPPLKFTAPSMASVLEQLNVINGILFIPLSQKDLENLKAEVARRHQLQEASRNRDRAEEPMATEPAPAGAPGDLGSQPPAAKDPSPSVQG
inactive: [1] 0.03 | [2] 0.008 | [3] 0.021 | [4] -0.02 | [5] -0.058

DES (UniProt P17661)
inactive: [1] 0 | [2] 0.05 | [3] 0.062 | [4] -0.219 | [5] -0.131

DARS (UniProt P14868)
UniProt P14868, sequence (P14868 whole entry, looked up): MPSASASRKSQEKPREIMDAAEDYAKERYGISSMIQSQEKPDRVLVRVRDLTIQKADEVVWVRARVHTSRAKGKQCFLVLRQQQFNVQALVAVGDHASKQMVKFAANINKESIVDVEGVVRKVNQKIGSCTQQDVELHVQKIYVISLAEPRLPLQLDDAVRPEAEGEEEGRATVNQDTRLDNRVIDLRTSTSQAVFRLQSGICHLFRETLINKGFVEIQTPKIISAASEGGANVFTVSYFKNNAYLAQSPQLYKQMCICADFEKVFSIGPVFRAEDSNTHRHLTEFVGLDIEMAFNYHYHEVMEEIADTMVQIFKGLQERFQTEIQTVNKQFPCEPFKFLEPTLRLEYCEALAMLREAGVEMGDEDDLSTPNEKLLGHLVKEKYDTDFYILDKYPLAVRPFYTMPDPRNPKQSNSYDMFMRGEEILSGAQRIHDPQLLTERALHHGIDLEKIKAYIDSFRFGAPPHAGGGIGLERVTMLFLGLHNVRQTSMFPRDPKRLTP
inactive: [1] -0.01 | [2] 0.001 | [3] 0.037 | [4] 0.043 | [5] 0.025

DHRS1 (UniProt Q96LJ7)
UniProt Q96LJ7, sequence (Q96LJ7 whole entry, looked up): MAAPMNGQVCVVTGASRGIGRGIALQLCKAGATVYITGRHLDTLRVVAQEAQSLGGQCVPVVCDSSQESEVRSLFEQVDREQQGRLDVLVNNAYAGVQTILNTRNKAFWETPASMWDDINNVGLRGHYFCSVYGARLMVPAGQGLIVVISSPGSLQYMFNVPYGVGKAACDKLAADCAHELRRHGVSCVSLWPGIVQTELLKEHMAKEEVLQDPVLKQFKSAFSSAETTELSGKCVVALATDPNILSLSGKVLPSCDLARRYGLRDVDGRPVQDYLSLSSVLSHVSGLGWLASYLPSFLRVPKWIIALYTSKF
inactive: [1] 0.15 | [2] -0.103 | [3] -0.015 | [4] 0.029 | [5] -0.107

CSPP1 (UniProt Q1MSJ5)
inactive: [1] -0.082 | [2] 0.001 | [3] 0.051 | [4] -0.008 | [5] -0.028

DIAPH1 (UniProt O60610)
UniProt O60610, sequence (O60610 whole entry, looked up): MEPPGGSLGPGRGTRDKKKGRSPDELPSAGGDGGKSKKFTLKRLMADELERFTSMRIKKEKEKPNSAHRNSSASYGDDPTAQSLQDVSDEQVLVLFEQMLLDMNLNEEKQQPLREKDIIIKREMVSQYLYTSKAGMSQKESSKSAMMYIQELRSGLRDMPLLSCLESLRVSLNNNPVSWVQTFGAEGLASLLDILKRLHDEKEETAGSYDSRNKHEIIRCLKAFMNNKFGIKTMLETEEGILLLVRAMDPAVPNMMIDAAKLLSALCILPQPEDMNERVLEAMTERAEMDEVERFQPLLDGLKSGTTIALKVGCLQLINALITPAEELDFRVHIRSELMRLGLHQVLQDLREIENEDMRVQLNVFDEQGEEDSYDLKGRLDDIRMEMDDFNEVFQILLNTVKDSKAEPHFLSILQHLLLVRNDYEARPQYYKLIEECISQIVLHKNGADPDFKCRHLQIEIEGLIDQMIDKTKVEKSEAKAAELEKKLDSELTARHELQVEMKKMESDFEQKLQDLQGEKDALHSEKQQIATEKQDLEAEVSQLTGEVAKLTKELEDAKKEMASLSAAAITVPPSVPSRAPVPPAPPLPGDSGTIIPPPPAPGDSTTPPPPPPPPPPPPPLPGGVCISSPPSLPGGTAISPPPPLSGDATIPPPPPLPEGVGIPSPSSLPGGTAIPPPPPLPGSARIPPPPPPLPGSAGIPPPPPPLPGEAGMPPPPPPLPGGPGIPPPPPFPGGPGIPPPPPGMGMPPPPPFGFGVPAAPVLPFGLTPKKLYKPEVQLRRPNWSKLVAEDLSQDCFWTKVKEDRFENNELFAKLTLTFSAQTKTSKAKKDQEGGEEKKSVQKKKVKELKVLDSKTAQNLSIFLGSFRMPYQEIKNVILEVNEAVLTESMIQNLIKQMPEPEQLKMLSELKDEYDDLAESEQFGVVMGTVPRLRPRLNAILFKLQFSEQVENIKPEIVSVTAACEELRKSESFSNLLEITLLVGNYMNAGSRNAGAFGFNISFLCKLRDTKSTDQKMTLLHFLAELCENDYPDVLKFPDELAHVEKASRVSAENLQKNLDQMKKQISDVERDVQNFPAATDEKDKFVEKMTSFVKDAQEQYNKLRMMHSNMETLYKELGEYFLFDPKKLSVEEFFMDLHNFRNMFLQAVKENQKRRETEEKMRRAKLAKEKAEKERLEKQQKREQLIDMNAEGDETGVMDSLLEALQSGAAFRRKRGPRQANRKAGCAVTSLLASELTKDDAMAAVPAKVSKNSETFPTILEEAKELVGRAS
inactive: [1] -0.005 | [2] 0.013 | [3] 0.015 | [4] 0.007 | [5] 0.023
